PubChem BioAssay (NCI)
Compounds without any hit were thinned out: in the full panel of roughly 79,000, 15% have a hit. Unmarked numbers belong to inactive results. Active and inactive are the calls of the source. No stated cut-off is given here; in the data, active means growth inhibition above about 70%; inactive means the rest.

Columns and labels:
[1] = NCI Yeast Anticancer Drug Screen. Data for the rad50 strain (AID 155);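 further: 0% = growth of vehicle-only cultures of the same strain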; conditions: S. cerevisiae rad50 strain growth inhibition, stronger effect = higher value
In short: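 Growth of the mutant yeast was measured after compound exposure and referenced to vehicle-treated cultures.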

[2] = NCI Yeast Anticancer Drug Screen. Data for the mec2-1 strain (AID 157); conditions: S. cerevisiae mec2-1 strain, stronger effect = higher value
In short: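 Test agents were screened against the mec2-1 yeast strain, with defined DNA repair or cell cycle alteration. Growth was scored as inhibition against vehicle-only controls.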

[3] = NCI Yeast Anticancer Drug Screen. Data for the sgs1 mgt1 strain (AID 161);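 further: 0% = growth of cultures given vehicle only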; conditions: S. cerevisiae sgs1 mgt1 strain, stronger effect = higher value
In short: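 Test agents were incubated with a DNA-repair-mutant yeast strain. Growth was then read and compared against vehicle-treated controls.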

[4] = NCI Yeast Anticancer Drug Screen. Data for the cln2 rad14 strain (AID 165);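 further: 0% = growth equal to vehicle treated cultures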; conditions: S. cerevisiae cln2 rad14 strain, stronger effect = higher value
In short: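 Growth of compound-exposed yeast (cln2 rad14 genotype) measured and expressed as inhibition relative to vehicle.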

[5] = NCI Yeast Anticancer Drug Screen. Data for the bub3 strain (AID 167); conditions: S. cerevisiae bub3 mutant strain, stronger effect = higher value
In short: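 Whole-cell yeast assay. The mutant strain was incubated with compounds, and growth inhibition was determined by comparison with vehicle-treated cells.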

[6] = NCI Yeast Anticancer Drug Screen. Data for the mlh1 rad18 strain (AID 175); conditions: S. cerevisiae mlh1 rad18 strain growth inhibition, stronger effect = higher value
In short: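 In this whole-cell yeast screen, a strain with altered DNA damage repair is challenged with compound, and its growth is measured against matched vehicle-treated controls.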

[7] = at 5.0 µM (retest, dose inferred, filed as 0.5)
[8] = at 50.0 µM (retest, dose inferred, filed as 5.0)

SMILES | growth inhibition [1, 7] | growth inhibition [1, 8] | growth inhibition ([1]; at 50.0 µM) | growth inhibition [2, 7] | growth inhibition [2, 8] | growth inhibition ([2]; at 50.0 µM) | growth inhibition [3, 7] | growth inhibition [3, 8] | growth inhibition ([3]; at 50.0 µM) | growth inhibition [4, 7] | growth inhibition [4, 8] | growth inhibition ([4]; at 50.0 µM) | growth inhibition [5, 7] | growth inhibition [5, 8] | growth inhibition ([5]; at 50.0 µM) | growth inhibition [6, 7] | growth inhibition [6, 8] | growth inhibition ([6]; at 50.0 µM)
O=C(OCC(CCl)OC(=O)C(Cl)(Cl)Cl)C(Cl)(Cl)Cl (centres undefined) | 2% | -5% | 52.2% | 12% | 16% | 46.4% | -31% | -16% | 67% | 2% | 0% | 78.5% (active) | 1% | -4% | 55.3% | -30% | -53% | 54.8%
NCCNCCNCCNCCN (tested in a mixture with another compound) | 0% | 1% | 90.3% (active) | -35% | 0% | 25.8% | 0% | 2% | 52.9% | 2% | 4% | 35.8% | -1% | -5% | 80% (active) | 0% | 2% | 62.5%
C/C=C(\C)C(=O)OC1CC(C)(C)CC2C3=CCC4C5(C)CCC(=O)C(C)(C)C5CCC4(C)C3(C)CCC12C(=O)O (centres undefined) (tested in a mixture with another compound) | 1% | 78% (active) | 86% (active) | -9% | 70% (active) | 84.7% (active) | 5% | 77% (active) | 89.2% (active) | 38% | 88% (active) | 87.9% (active) | 1% | 82% (active) | 86% (active) | 26% | 82% (active) | 84.3% (active)
CCOC(=O)CNC(=O)C1C2c3ccccc3C(c3ccccc32)C1C(=O)O (centres undefined) | 3% | 38% | 90.3% (active) | 3% | 40% | 95.4% (active) | 0% | 39% | 96% (active) | 1% | 25% | 95.9% (active) | 1% | 45% | 94% (active) | -1% | 32% | 98.5% (active)
O=C(N/N=C/c1cc(Br)cc(Br)c1[O-])c1ccccc1O.O=C(N/N=C/c1cc(Br)cc(Br)c1[O-])c1ccccc1O.[Ni+2] | 97% (active) | 98% (active) | 18.4% | 98% (active) | 98% (active) | 87% (active) | 98% (active) | 99% (active) | 61.2% | 93% (active) | 98% (active) | 31.6% | 96% (active) | 97% (active) | 85.5% (active) | 96% (active) | 98% (active) | 55.6%
CC1(C)N=C(N)N=C(N)N1c1ccc(OCCCCNC(=O)Nc2ccc(S(=O)(=O)F)cc2)c(Cl)c1 | -3% | 96% (active) | 98.3% (active) | -2% | 97% (active) | 99.3% (active) | -1% | 98% (active) | 99.4% (active) | -4% | 98% (active) | 97.3% (active) | -3% | 98% (active) | 98.8% (active) | -2% | 99% (active) | 99.1% (active)
O=[N+]([O-])O.[In] | 9% | 49% | 11.6% | 17% | 53% | 44.2% | 6% | 43% | 50.3% | 3% | 22% | -24.1% | 11% | 58% | -1.85% | 13% | 55% | 65.3%
CCC[CH2][Sn]1([CH2]CCC)[O]C(=O)c2ccc(C)cc2[O]1 | 79% (active) | 99% (active) | 98.8% (active) | 84% (active) | 99% (active) | 99.3% (active) | 85% (active) | 98% (active) | 99.2% (active) | 76% (active) | 98% (active) | 98% (active) | 84% (active) | 98% (active) | 98.7% (active) | 82% (active) | 97% (active) | 98.8% (active)
